Test results: PubChem BioAssay AID1159580 (chemical genetic matrix, 2015)
“And” between values parts separate entries of the source, which are not always exact repeats. Equal entries are not always repeated. The campaign covered roughly 5,500 compounds. About 2,000 (36%) were called active. About 18% were inconclusive and are not listed. No stated cut-off is given here; in the data, active means normalized growth mostly below about 0.91 (no sharp cut-off); inconclusive means no clear call, values can overlap the other calls; inactive means mostly above about 0.92. The list shows a part of the results.

Assay: chemical genetic growth profiling, strain panel (AID 1159580);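 further: tested at 20 µM; growth read once vehicle control cultures reached saturation at 30 °C; 1 = growth at the plate median or of vehicle wells; lower values mean less growth of the strain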
Conditions: S. cerevisiae deletion strains, growth OD

Measured: normalized growth

CCN1CCCC(OC(=O)C(c2ccccc2)c2ccccc2)C1 (stereo not drawn)
inactive: locus YAL021C, strain ccr4, active compounds read low 0.978 | locus YAL026C, strain drs2, active compounds read low 0.99 | locus YAL030W, strain snc1, active compounds read low 0.989 | locus YBL061C, strain skt5, active compounds read low 0.982 | locus YBR009C, strain hhf1, active compounds read low 0.992 | locus YBR021W, strain FUR4, active compounds read low 1.03 | locus YBR023C, strain chs3, active compounds read low 0.973 | locus YBR171W, strain sec66, active compounds read low 0.99 | locus YBR229C, strain ROT2, active compounds read low 1.01 | locus YBR231C, strain swc5, active compounds read low 0.989 | locus YBR279W, strain paf1, active compounds read low 0.998 | locus YCL011C, strain gbp2, active compounds read low 1 | locus YCL016C, strain dcc1, active compounds read low 0.973 | locus YCL029C, strain bik1, active compounds read low 1.01 | locus YCL061C, strain MRC1, active compounds read low 0.989 | locus YCL069W, strain vba3, active compounds read low 0.989 | locus YCR088W, strain abp1, active compounds read low 0.978 | locus YDL005C, strain med2, active compounds read low 0.982 | locus YDL035C, strain GPR1, active compounds read low 1.03 | locus YDL040C, strain nat1, active compounds read low 0.98 | locus YDL074C, strain BRE1, active compounds read low 1.01 | locus YDL101C, strain DUN1, active compounds read low 1.01 | locus YDL134C, strain PPH21, active compounds read low 1.02 | locus YDL185W, strain tfp1, active compounds read low 1.01 | locus YDL192W, strain arf1, active compounds read low 1.01 | locus YDR001C, strain nth1, active compounds read low 0.975 | locus YDR069C, strain doa4, active compounds read low 1 | locus YDR101C, strain arx1, active compounds read low 0.992 | locus YDR137W, strain rgp1, active compounds read low 1.01 | locus YDR159W, strain sac3, active compounds read low 0.989 | locus YDR162C, strain NBP2, active compounds read low 1.01 | locus YDR195W, strain ref2 0.963 | locus YDR297W, strain sur2, active compounds read low 0.993 | locus YDR318W, strain mcm21, active compounds read low 1.01 | locus YDR334W, strain swr1, active compounds read low 0.958 | locus YDR335W, strain msn5, active compounds read low 0.963 | locus YDR388W, active compounds read low 1.01 | locus YDR392W, strain spt3, active compounds read low 0.975 | locus YDR502C, strain sam2, active compounds read low 0.999 | locus YEL003W, strain gim4, active compounds read low 0.978 | locus YEL037C, strain rad23, active compounds read low 0.978 | locus YEL061C, strain CIN8 (second series), active compounds read low 0.999 | locus YEL061C, strain CIN8, active compounds read low 1.01 | locus YER015W, strain faa2, active compounds read low 0.974 | locus YER016W, strain bim1, active compounds read low 0.986 | locus YER110C, active compounds read low 1.01 | locus YER111C, strain swi4, active compounds read low 0.978 | locus YER155C, strain BEM2 (second series), active compounds read low 1 | locus YER155C, strain BEM2, active compounds read low 1.01 | locus YER167W, strain BCK2, active compounds read low 1.01 | locus YFR010W, strain ubp6, active compounds read low 0.99 | locus YGL078C, strain dbp3, active compounds read low 1 | locus YGL086W, strain mad1, active compounds read low 1.01 | locus YGL167C, strain pmr1, active compounds read low 0.981 | locus YGL173C, strain kem1, active compounds read low 0.982 | locus YGL227W, strain vid30, active compounds read low 0.997 | locus YGL240W, strain doc1, active compounds read low 0.994 | locus YGL248W, strain PDE1, active compounds read low 1.01 | locus YGL253W, strain hxk2, active compounds read low 0.991 | locus YGR135W, strain pre9, active compounds read low 1 | locus YGR229C, strain SMI1, active compounds read low 1.01 | locus YGR252W, strain gcn5, active compounds read low 0.998 | locus YHR013C, strain ard1, active compounds read low 0.96 | locus YHR027C, strain rpn1, active compounds read low 0.986 | locus YHR030C, strain SLT2, active compounds read low 1.01 and 0.993 | locus YHR079C, strain IRE1 (second series), active compounds read low 1.01 | locus YHR079C, strain IRE1, active compounds read low 0.978 | locus YHR094C, strain hxt1, active compounds read low 1.01 | locus YHR129C, strain ARP1, active compounds read low 1 | locus YHR142W, strain chs7, active compounds read low 0.978 | locus YHR200W, strain rpn10, active compounds read low 1 | locus YIL066C, strain RNR3, active compounds read low 1.01 | locus YIL073C, strain SPO22, active compounds read low 1.08 | locus YIL125W, strain kgd1, active compounds read low 1 | locus YIR030C, strain dcg1, active compounds read low 1.01 | locus YJL092W, strain hpr5, active compounds read low 0.973 | locus YJL095W, strain BCK1 (second series), active compounds read low 0.994 | locus YJL095W, strain BCK1, active compounds read low 0.987 and 0.977 | locus YJL115W, strain asf1, active compounds read low 0.977 | locus YJL129C, strain trk1, active compounds read low 0.964 | locus YJL134W, strain LCB3, active compounds read low 1.01 | locus YJL154C, strain vps35, active compounds read low 0.976 | locus YJL164C, strain tpk1, active compounds read low 1 | locus YJL166W, strain qcr8, active compounds read low 0.982 | locus YJL168C, strain set2, active compounds read low 1.01 | locus YJL187C, strain SWE1 (second series), active compounds read low 1 | locus YJR043C, strain POL32, active compounds read low 1.04 | locus YJR066W, strain TOR1, active compounds read low 0.955
